What is called AC50 is the concentration at which the activity in the assay is half-maximal.

These results are taken from PubChem BioAssay (EPA / NIEHS).

The structures appear in SMILES notation. The source made the active and inactive calls. Rule for the calls: active = hit-call score of the fitted dose curve at least 0.9, where 1 is the maximum; inconclusive = response in the unintended direction; inactive = score below 0.9.

For this assay, the system named is rat CYP3A1, gene 25642. Put plainly: NVS_ADME_rCYP3A1: NovaScreen (NVS) CYP450-related Enzyme Activity (ADME) Assay for rat CYP3A1 (AID 2283126). The procedure:
NVS_ADME_rCYP3A1 is a biochemical, single-readout assay that uses extracted gene-proteins in a cell-free assay. Measurements were taken 0.5 hour after chemical dosing in a 96-well plate.NVS_ADME_rCYP3A1 is one of one assay component(s) measured or calculated from the NVS_ADME_rCYP3A1 assay. It is designed to make measurements of enzyme activity, a form of enzyme reporter, as detected with fluorescence intensity signals by Fluorescence technology.Data from the assay component NVS_ADME_rCYP3A1 was analyzed into 1 assay endpoint. This assay endpoint, NVS_ADME_rCYP3A1, was analyzed in the positive analysis fitting direction relative to Acetonitrile as the negative control and baseline of activity. Using a type of enzyme reporter, loss-of-signal activity can be used to understand changes in the enzymatic activity as they relate to the gene Cyp3a23/3a1. Furthermore, this assay endpoint can be referred to as a primary readout, because this assay has produced multiple assay endpoints where this one serves a enzymatic activity function. To generalize the intended target to other relatable targets, this assay endpoint is annotated to the cyp intended target family, where the subfamily is xenobiotic metabolism.
Binding assays used specific radioligands (tritiated, iodinated) with non-radioactive competitive displacement ligands in agonist or antagonist protocols (as indicated) and various reference compounds and inhibitors to titrate specific binding to receptors and transporters. Most enzyme assays (CYPs, kinases, phosphatases, proteases, HDACs) used recombinant protein and specific substrates (fluorescence mostly, some colorimetric and radioactive) and inhibitors, followed by a biochemical separation of substrate and product. All assays for the biochemical HTS were initially run in duplicate at a single concentration (10 uM for CYP450 assays and 25 uM for all others). Assay-chemical combinations meeting a pre-defined threshold (e.g., 30% inhibition and other criteria defined below) were then run in singleton concentration-response format with maximum concentration of 20 uM for CYPs and 50 uM for all others. Each assay was run with positive and negative controls, and concurrent controls on every plate. The follow-up (secondary) screen tested active chemical-pairs in concentration series, as well as a few additional assays not tested in the primary screen, some selected negative inactives, and several cases re-run in the concentration series for confirmatory purposes.
`CC(C1CC1)C(O)(Cn1cncn1)c1ccc(Cl)cc1` (stereo unspecified): the AC50 is 0.384 µM (active). In the case of `COc1ccc(C(=CC(=O)N2CCOCC2)c2ccc(Cl)cc2)cc1OC`, the AC50 was 3.86 µM (active).

As to `FC(F)C(F)(F)OCC(Cn1cncn1)c1ccc(Cl)cc1Cl` (stereo unspecified), the AC50 was 3.65 µM (active). For `CCCSP(=O)(OCC)Oc1ccc(Br)cc1Cl` (stereo unspecified), the AC50 was 9.45 µM (active). Consider `COP(=O)(OC)SCn1c(=O)oc2cc(Cl)cnc21`, for which the AC50 is 9.11 µM (active). The same measure, in the same setting: the same measure for `CCOP(=S)(OCC)Oc1ccc2c(C)c(Cl)c(=O)oc2c1`: 1.22 µM (active); for `CSc1nc(NC(C)C)nc(NC(C)C)n1`: 5.92 µM (active); for `C[Si](Cn1cncn1)(c1ccc(F)cc1)c1ccc(F)cc1`: 1.23 µM (active). On to `CCOP(=O)(SC(C)CC)N1CCSC1=O` (stereo unspecified), for which the concentration at half-maximal activity (AC50) was 6.64 µM (active). Consider `CCOC(=O)CC(SP(=O)(OC)OC)C(=O)OCC` (stereo unspecified), for which the call was inactive. For the compound `CC(C)=CC1C(C(=O)OCN2C(=O)C3=C(CCCC3)C2=O)C1(C)C` (stereo unspecified), the result was inactive.

For the compound `CCC(=O)Nc1ccc(Cl)c(Cl)c1`, the half-maximal activity concentration (AC50) was 4.74 µM (active). Same read-out and setting: the result for `COc1cccc(C(=O)NN(C(=O)c2cc(C)cc(C)c2)C(C)(C)C)c1C` reads 0.331 µM (active). As to `CCOP(=O)(OCC)Oc1cc(C)nc(C(C)C)n1`, the result was inactive. Turning to `O=C(O)c1cc(Oc2ccc(C(F)(F)F)cc2Cl)ccc1[N+](=O)[O-]`, the half-maximal activity concentration (AC50) was 5.89 µM (active). In the case of `CC[C@H](C)[C@H]1O[C@]2(C=C[C@@H]1C)C[C@@H]1C[C@@H](C/C=C(\C)[C@@H](O[C@H]3C[C@H](OC)[C@@H](O[C@H]4C[C@H](OC)[C@@H](NC)[C@H](C)O4)[C@H](C)O3)[C@@H](C)/C=C/C=C3\CO[C@@H]4[C@H](O)C(C)=C[C@@H](C(=O)O1)[C@]34O)O2`, the AC50 was 7.04 µM (active). Still for that read-out and setting: the result for `CNc1cnn(-c2cccc(C(F)(F)F)c2)c(=O)c1Cl` reads 2.91 µM (active); that for `CCCOCC(=Nc1ccc(Cl)cc1C(F)(F)F)n1ccnc1`, 2.8 µM (active).

Consider `CCOP(=S)(OCC)Oc1ccc([N+](=O)[O-])cc1`, for which the AC50 is 6.9 µM (active). Still for that read-out and setting: the same measure for `CCOP(=S)(OCC)Oc1cc(C)nc(C(C)C)n1`: 6.82 µM (active). In the case of `S=C1NCCN1`, the compound was classed as inactive. For `C#CCC1=C(C)C(OC(=O)C2C(C=C(C)C)C2(C)C)CC1=O` (stereo unspecified), the AC50 was 7.59 µM (active). Still for that read-out and setting: the same measure for `Cc1cc(C2CC2)nc(Nc2ccccc2)n1`: 10.7 µM (active). In the case of `CCc1cccc(C)c1N(C(=O)CCl)C(C)COC` (stereo unspecified), the AC50 was 6.49 µM (active). As for `CCOP(=O)(NC(C)C)Oc1ccc(SC)c(C)c1` (stereo unspecified), the AC50 was 7.98 µM (active). Same read-out and setting: the result for `CSC1=N[C@@](C)(c2ccccc2)C(=O)N1Nc1ccccc1` reads 2.77 µM (active).
